Mtb hypoxia rep: inhibitors of hypoxia-regulated fluorescent reporter in Mycobacterium tuberculosis | M. tuberculosis hypoxia-regulated fluorescent reporter, fluorescence | fluorescence inhibition, % (concentration not given with the values) | 300,000 compounds, 0.1% hits; in the data active means fluorescence inhibition mostly above about 23%, no sharp cut-off; inactive means mostly below about 17%
FBA Mtb inh: inhibitors of M. tuberculosis fructose-bisphosphate aldolase; P9WQA3; purified M. tuberculosis FBA, fluorescence read-out; inhibition, % at 1 µM; 360,000 compounds, 2.3% hits;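 further: 0% = vehicle and 100% = reference inhibitor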
Target sequence (P9WQA3 whole entry, looked up): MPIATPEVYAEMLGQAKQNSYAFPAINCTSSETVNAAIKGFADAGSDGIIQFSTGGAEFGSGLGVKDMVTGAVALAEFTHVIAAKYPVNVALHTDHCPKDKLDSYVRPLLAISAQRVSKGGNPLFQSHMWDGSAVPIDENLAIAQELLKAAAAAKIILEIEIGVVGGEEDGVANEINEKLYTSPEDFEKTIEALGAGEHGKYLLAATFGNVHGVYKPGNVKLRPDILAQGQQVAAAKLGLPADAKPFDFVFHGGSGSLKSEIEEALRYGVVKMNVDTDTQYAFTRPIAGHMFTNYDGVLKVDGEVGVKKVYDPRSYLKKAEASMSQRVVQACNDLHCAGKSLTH
Y pestis TopoI: inhibitors of Yersinia pestis topoisomerase I | Y. pestis Topo-I cleavage product accumulation, plate reader | activity, % at 10 µM | 360,000 compounds, 0.064% hits; in the data active means activity above about 50%, passing the limit was not always enough
GDH-TPI counter-1: counter-screen for M. tuberculosis FBA inhibitors: GDH-TPI coupled enzymes; GDH-TPI coupled enzyme counterscreen, NADH absorbance; inhibition, % at 4.8 µM; 360,000 compounds, 1.2% hits; AID 588335; in the data active means inhibition above about 30%;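 further: 0% = DMSO wells and 100% = wells lacking the enzyme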
PrPC surface inh: inhibitors of human cell surface prion protein PrPC; P04156; inhibition, % at 13.8 µM; TR-FRET read-out; AID 720596; 370,000 compounds, 0.43% hits; in the data active means inhibition above about 24%; further: 0% = median of the test wells and 100% = reference compound wells
PrP UTR inh: inhibition of PrP 5' UTR reporter expression. AID 488862. 340,000 compounds, 0.35% hits. inhibition, % (no concentration beside the values). cell-based PrP 5' UTR mRNA reporter, plate reader; in the data active means inhibition above about 52%; further: 0 = median of the neutral control wells
Mtb FBA confirm: Mtb FBA inhibition, confirmed. shares compounds with FBA Mtb inh. purified M. tuberculosis FBA, fluorescence read-out. inhibition, % at 1 µM. 5,600 compounds, 78% hits. AID 651616;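 further: 0% = vehicle wells and 100% = reference inhibitor wells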
GDH-TPI counter-2: counter-screen for M. tuberculosis FBA inhibitors: GDH-TPI coupled enzyme inhibition; inhibition, % at 1 µM; shares compounds with FBA Mtb inh; AID 652141; 5,600 compounds, 81% hits; GDH-TPI coupled enzyme counterscreen, fluorescence; in the data active means inhibition above about 10%
GDH-TPI dose: GDH-TPI dose response counter-screen for Mtb FBA. GDH-TPI coupled enzyme assay, fluorescence, artifact counterscreen. 170 compounds, 79% hits. IC50, µM. shares compounds with FBA Mtb inh; call rule not given here
An asterisk follows results filed as active; · = not tested or not shown; + = active, no number. Hits are enriched below; roughly 3.8% of the tested compounds scored in any of these assays. Unless noted, no stated cut-off is given here; in the data, active means inhibition above about 27%; inactive means the rest.

SMILES	Mtb hypoxia rep	FBA Mtb inh	Y pestis TopoI	GDH-TPI counter-1	PrPC surface inh	PrP UTR inh	Mtb FBA confirm	GDH-TPI counter-2	others
CCN(CC)c1ccc(C=NNC(=O)Cc2cccs2)c(O)c1	-5.9	·	·	·	·	·	·	·
c1ccc(C2CC(c3cccs3)=NN2c2ccccc2)cc1 (stereo unspecified)	4.3	87.0*	-5.0	7.4	7.1	-10.9	170.6*	119.0*
O=C(COc1ccc2ccccc2c1Br)Nn1cnnc1	4.4	5.3	5.0	12.1	18.8	-16.4	·	·
O=C(O)[C@@H]1CCCN1C(=O)COc1ccc2c3c(c(=O)oc2c1)CCC3	·	41.8*	3.5	14.7	-8.3	-22.9	91.8*	68.0*
CCn1cc(-c2ccnc3cc(C(=O)O)nn23)c(C)n1	5.8	84.1*	5.9	11.9	-1.8	-9.5	76.0*	58.1*
COc1ccc(-c2csc(NC(=O)c3ccccc3F)n2)cc1	16.6	-1.2	6.9	-6.4	3.5	26.5	·	·
O=C(NN=Cc1ccc(OC(=O)c2ccc3c(c2)OCO3)cc1)c1cncc(Br)c1	4.1	·	·	·	·	·	·	·
c1ccc(N2CC3CCc4ccccc4C3=N2)cc1 (stereo unspecified)	-1.6	58.2*	-8.8	5.4	6.7	-68.7	46.3*	31.4*
CCn1c(C(=O)NCCCc2ccccc2)cc2sccc21	8.5	0.6	-5.9	5.5	6.0	4.0	·	·
COc1ccc(-c2nc3c(-c4ccc(F)cc4)cnn3cc2C)cc1F	-6.6	4.4	-0.6	0.6	4.0	-3.8	·	·
Nc1c(C(=O)NCc2ccc(F)cc2)c2nc3ccccc3nc2n1CCCN1CCOCC1	3.2	47.9*	22.8	10.8	-3.8	-14.0	+	+
CCN1CCN(C(=O)c2ccc3nc(-c4ccccc4)c(-c4ccccc4)nc3c2)CC1	5.5	44.1*	16.8	24.6	-8.4	-18.5	128.8*	91.0*
CCSc1n[nH]c2nc3c(c(=O)n12)C1(CCCC1)Cc1ccccc1-3	·	28.3*	-0.3	3.8	-0.8	-94.7	-1.6	-4.0
CCC1(C(=O)OC)CCc2c(cc(OC)c3ccccc23)C1=O (stereo unspecified)	-2.3	28.3*	30.6	3.6	·	-28.5	110.6*	70.6*
Cc1cccn2c(=O)c(C=NO)c(N3CCOCC3)nc12	7.7	·	·	·	·	·	·	·
O=C(C=Cc1ccc(O)c(O)c1)OC1C[C@](O)(C(=O)O)CC(O)C1O (stereo partly specified)	11.4	·	·	·	·	·	·	·
Nc1ncccc1C(=O)OCC(=O)N1CCN(S(=O)(=O)c2ccc(Cl)cc2)CC1	4.3	62.5*	-0.5	23.3	0.5	-1.8	9.1	-3.9
CCCCN1CCNCC1c1ccccc1 (stereo unspecified)	0.0	·	·	·	·	·	·	·
Cc1c(-c2ccccc2)n(O)c(-c2ccc(N(C)C)cc2)[n+]1[O-]	·	56.8*	3.5	15.0	7.0	·	126.5*	108.5*
CNC(=O)C1CCC(=O)N1 (stereo unspecified)	7.8	·	·	·	·	·	·	·
O=C(NN=Cc1ccccc1OC(F)F)c1cc(-c2ccncc2)nc2ccccc12	7.4	·	·	·	·	·	·	·
Cc1cccc(C2=NN(c3ccccc3)[C@H](CO)[C@H]2c2ccc(F)cc2)c1	0.3	62.6*	-11.0	2.7	10.9	-22.1	91.2*	60.7*
Cc1cc(C)cc(N(CC(=O)NC2CCCC2)C(=O)C2(C)CC(=O)N=C3C=CC=CN32)c1 (stereo unspecified)	-0.7	36.2*	1.2	12.3	-5.9	-11.8	+	161.2*
O=c1[nH]c2cc3c(cc2cc1C(c1nnnn1Cc1ccccc1)N1CCN2CCCC2C1)OCCO3 (stereo unspecified)	1.1	34.8*	27.3	23.1	-1.2	-15.3	+	134.4*
C=C(C)Cn1c(N2CCCC2)nc2c1c(=O)n(C)c(=O)n2C	-3.0	33.4*	2.9	2.6	-4.4	-3.2	157.2*	108.8*
SMILES	Mtb hypoxia rep	FBA Mtb inh	Y pestis TopoI	GDH-TPI counter-1	PrPC surface inh	PrP UTR inh	Mtb FBA confirm	GDH-TPI counter-2	others
Oc1ccccc1N=NC(=NNc1ccccc1O)c1ccccc1	-0.6	·	·	·	·	·	·	·
O=C(NCCc1ccc(Cl)cc1Cl)C1=CC=CN2CCS(=O)(=O)N=C12	-4.4	27.0*	-0.4	8.0	-8.9	-0.8	178.1*	129.2*
COc1ccc(NC(=O)C2(C)Cc3c(-c4ccc(N(C)C)cc4)ccnc3O2)cc1OC (stereo unspecified)	·	29.5*	23.8	15.9	6.0	·	13.6	-1.9	GDH-TPI dose=1.2*
N#C/C(=C\c1cccc([N+](=O)[O-])c1)C(=O)NCc1cccnc1	0.9	-2.1	-1.1	2.1	-7.7	-3.5	·	·
O=C1NCC(Cc2ccc(O)cc2)N(CCc2cccc(F)c2)C1=O (stereo unspecified)	9.6	·	·	·	·	·	·	·
Oc1ccccc1C=Nn1cnn(Cc2ccccc2Cl)c1=S	7.0	·	·	·	·	·	·	·
Nc1cccc2[nH]c(=O)c3ccccc3c12	·	60.7*	-0.7	17.9	-1.9	-9.6	198.9*	157.5*
C/C=C(\C)C(=O)O[C@H](c1cc2ccc(=O)oc2cc1OC)[C@@H](O)C(C)(C)O	·	39.7*	10.3	18.1	-1.6	-1.3	90.1*	57.8*
CC/C(=N/NC(=O)c1ccccc1)c1ccc(OCCN2CCOCC2)cc1	·	31.0*	-6.6	2.6	4.4	-21.9	90.9*	56.6*
O=c1[nH]c(=O)n(Cc2ccccc2)c2nc(-c3ccc(C(F)(F)F)cc3)n(CCO)c12	8.1	68.5*	4.2	6.2	1.1	-22.8	134.3*	114.7*
COc1cc2cc(C(=O)O)[nH]c2c(OC)c1OC	-6.5	34.6*	2.5	-11.8	-6.2	6.7	112.0*	73.9*
O=C(COc1ccc2c3c(c(=O)oc2c1)CCC3)N1CCCCC1	9.1	26.1	5.3	3.7	-4.4	-24.0	·	·
COc1ccc(N2CCN(CCC(N)=O)CC2)cc1	·	31.1*	2.2	7.5	-3.0	-2.4	77.8*	53.0*
O=C(Cn1cncn1)NN=Cc1ccc(Cl)cc1	-0.8	·	·	·	·	·	·	·
CC1CN(C(C)CO)C(=O)c2cc(NC(=O)C3CC3)ccc2OC1CN(C)C(=O)NC1CCCCC1 (stereo unspecified)	1.4	·	·	·	·	·	·	·
COC(=O)c1ccc2ccn(CC(=O)NC3CCCCC3)c2c1	·	70.5*	9.6	1.9	-7.2	-3.9	-2.9	-1.0
COc1ccccc1NC(=O)N1CCCC1C(=O)Nc1ccc2c(c1)OCO2 (stereo unspecified)	7.4	28.2*	3.9	9.7	7.9	-15.7	98.5*	86.5*
CCN1CCN(CC(O)COc2ccc3c(C)cc(=O)oc3c2)CC1 (stereo unspecified)	4.6	52.8*	-10.8	7.4	1.0	-14.9	+	+
C/C(C=NN1CCN(c2ccccc2)CC1)=C/c1ccco1	4.7	·	·	·	·	·	·	·
